Source: the supplement of paper PMC6555819

What was measured:
Experiment in all cases: PBM binding z-score (relative to random genomic background probes); higher = stronger binding; sequences stand for … in GC…GCGATTGACAGCGTAGAATGAAGG
[1] = test system: PPARg:RXRa DBDmut IVT, anti-RXR (DBD mutation: RXRa K156A/R161A, NR concentration 270 nM, RXRa partner concentration 90 nM)
Procedure, shortened: (§1)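 Custom Agilent 4×180K protein-binding microarrays carried double-stranded probes. Their 34-nt variable regions held direct-repeat seeds, single-nucleotide variants, half-site ablations and random human genomic background sequences. Arrays were incubated 1 h with ligand-free nuclear receptor dimers in PBS pH 7.4, 2% milk, 0.02% Triton X-100, 1 mM DTT, 0.2 mg/mL BSA and 0.4 mg/ml salmon testes DNA. Antibodies against each partner (one per run) detected binding, and scanned fluorescence was regression-normalized. Binding z-scores use random background probes as reference.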

[2] = test system: PPARg:RXRa IVT, anti-PPARg (NR concentration 270 nM, RXRa partner concentration 90 nM)
Procedure, shortened: as §1

[3] = test system: PPARg DBDmut:RXRa IVT, anti-PPARg (DBD mutation: PPARg1 K132A/R137A, NR concentration 270 nM, RXRa partner concentration 90 nM)
Procedure, shortened: as §1

[4] = test system: PPARg DBDmut IVT, anti-PPARg (DBD mutation: PPARg1 K132A/R137A, NR concentration 270 nM)
Procedure, shortened: as §1

[5] = test system: PPARg homodimer (NR concentration 180 nM)
Procedure, shortened: as §1

[6] = test system: PXR:RXRa (NR concentration 270 nM, RXRa partner concentration 90 nM)
Procedure, shortened: as §1

[7] = test system: PXR homodimer (NR concentration 270 nM)
Procedure, shortened: as §1

[8] = test system: RARa:RXR (NR concentration 270 nM, RXRa partner concentration 90 nM)
Procedure, shortened: as §1

[9] = test system: RARa homodimer (NR concentration 270 nM)
Procedure, shortened: as §1

[10] = test system: RARb:RXRa (NR concentration 270 nM, RXRa partner concentration 90 nM)
Procedure, shortened: as §1

Sequence	PBM binding z-score [1]	PBM binding z-score [2]	PBM binding z-score [3]	PBM binding z-score [4]	PBM binding z-score [5]	PBM binding z-score [6]	PBM binding z-score [7]	PBM binding z-score [8]	PBM binding z-score [9]	PBM binding z-score [10]
AGAATGAGGTTATTAAGATCATGGAATTGCGGTC	3.59	3.1	0.789	1.06	0.459	1.53	1.15	1.53	0.293	1.36
CAAACTAGGTCTCAGAGGTCAAAGTCCGTGCGTA	5.55	5.54	0.45	0.559	2.98	5.51	2.93	5.67	1.38	3.88
AGAAGGAGGGCAATGAGTTGATAGCACGGGTGGC	3.57	2.64	0.99	-0.352	0.922	1.39	4.17	0.2	0.815	1.92
ATCGAAAGGTCGACGAGGTGAATATACACCGTTT	0.98	2.07	1.87	0.44	2.04	3.88	1.24	4.49	1.02	3.94
TTACCAAGGTGAAAGGTCCTTGATGCACGCCTTG	2.49	4.34	-0.24	0.133	0.166	1.1	-0.666	2.31	-0.838	1.93
CCGACTGGGGCAAAGGTTAACATACTCAGTACGA	4.64	6.54	0.226	-0.237	1.61	3.12	-0.0875	4.64	0.346	2.77
CTCAAAAGGTCGGTTGAGGTGAGTATACGGATAA	-0.129	1.12	0.328	0.889	0.591	3.26	0.191	2.82	-0.384	3.4
TGAATGAGGTTAAGGATCAGGGAACGTGGCGTCG	1.6	2.61	0.781	-0.105	0.99	1.08	-0.0179	2.08	0.367	2.03
CCAGACAGGGGAGAAGGTAACTCAGCCTCGATTA	0.0282	-0.359	-0.398	-1.2	0.413	-0.427	-0.0553	-0.353	0.21	-0.286
TCTGCTAGGTCAGTTGGTCTGCTAACGAGCTGCC	2.62	2.53	0.337	-0.177	-0.432	-0.155	-1.02	0.136	-1.16	3.25
CCAGACAGGTGAGAAGGTAACTCATCCTCGATTA	1.17	0.6	-0.78	0.324	0.757	0.375	0.22	0.525	0.718	0.607
CGCCAAAGTTCAACTAAGGTAACGTAAAGCACGC	0.771	1.55	0.546	0.253	3.81	5.66	5.04	4.28	2.96	5.16
